BoNT-F LC inh = BoNT/F light chain protease inhibitors, primary screen, biochemical, flow cytometry, MLPCN library | Multiplex microsphere protease cleavage assay | inhibition, % at 10 µM | 360,000 tested, 0.22% active | AID 588497, 2011; in the data active means inhibition above about 35%, passing the limit was not always enough; inconclusive means no clear call, values can overlap the other calls
BoNT-A LC inh2 = BoNT/A light chain protease inhibitors, primary screen, biochemical, flow cytometry, MLPCN library; 360,000 tested, 0.17% active; inhibition, % at 10 µM; Botulinum neurotoxin type A light chain protease (Clostridium botulinum A str. ATCC 3502); multiplex microsphere protease substrate cleavage
MazF activator = activators of E. coli MazEF toxin-antitoxin RNase, primary screen, biochemical, fluorescence, uHTS. 350,000 tested, 0.32% active. activation, % at 20 µM. AID 504720, 2011. FAM/BHQ RNA-DNA oligo cleavage fluorescence, 5 h; in the data active means activation above about 50%
Target sequence (P0AE70 whole entry, looked up): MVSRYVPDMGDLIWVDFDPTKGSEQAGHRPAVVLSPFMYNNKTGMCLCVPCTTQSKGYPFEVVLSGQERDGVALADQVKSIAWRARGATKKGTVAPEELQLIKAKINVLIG
Autofluor counter = counter-screen for toxin protease inhibitors: compound fluorescence. compound autofluorescence counterscreen, microsphere flow cytometry; active compounds read high. fluorescence intensity (concentration not given with the values). 360,000 tested, 3.1% active; in the data active means fluorescence intensity above about 16000; inconclusive means no clear call, values can overlap the other calls
Anthrax LF prot = Bacillus anthracis LF protease inhibitors, primary screen, biochemical, multiplex microsphere, MLPCN library | multiplex microsphere protease cleavage assay | inhibition, % at 10 µM | 360,000 tested, 0.12% active
Large screens that a line does not name were inactive. Most compounds without a hit are left out; they make up all but 3.7% or so of the library. Unless noted, no stated cut-off is given here; in the data, active means inhibition above about 30%; inconclusive means no clear call, values can overlap the other calls; inactive means below that.

COc1ccc(-c2nnc(NC(=O)c3cc(C)on3)s2)cc1	BoNT-A LC inh2 inconclusive, Autofluor counter 17016
CN(C)/C=C/C(=O)c1cccc(Cl)c1	Autofluor counter 16675
Cc1cccc2cc(C(c3nnnn3Cc3ccc4c(c3)OCO4)N3CCCC3)c(=O)[nH]c12 (stereo not given)	none
O=C(Nc1ccc(N2CCOCC2)cc1)Nc1ccc(Cl)c(Cl)c1	Autofluor counter 17169
Cc1ccc(S(=O)(=O)N2CCOC2CNC(=O)C(=O)NCCCN2CCOCC2)cc1 (stereo not given)	none
Cn1cccc1Cc1nnc(SCC(=O)NCc2ccco2)n1-c1ccc(F)cc1	BoNT-A LC inh2 inconclusive, Autofluor counter 22151
CCCn1c(=O)[nH]c2ccccc21	none
Cc1cc(C(=O)CSc2nnc(-c3ccncc3)n2-c2ccccc2)c(C)n1C	none
CCN(CC(=O)Nc1ccc2c(c1)OCCO2)S(=O)(=O)c1ccc(C)cc1	Autofluor counter 17435
Cc1ccc2nc3n(c(=O)c2c1)-c1cc2ccccc2cc1C(=O)NC3Cc1ccccc1 (stereo not given)	none
CS(=O)(=O)c1ccc(N2CCOCC2)c(S(C)(=O)=O)c1	Autofluor counter 20225
O=C(COC(=O)C1=COCCO1)Nc1cc(Cl)c(Cl)cc1Cl	none
CC1(C)NC(=O)N(CC(=O)Nc2nc(-c3ccc(F)cc3)cs2)C1=O	Autofluor counter 18087
COC(=O)c1cc(S(=O)(=O)N2CCCCCC2)cn1C	none
Cc1noc(C)c1CSc1nnc(-c2ccccc2)n1N	none
CC(=NNc1nc2ccccc2s1)c1ccncn1	none
CCOC(=O)Cc1csc(NC(=O)c2ccc(Br)cc2)n1	BoNT-F LC inh inconclusive
COc1ccc(C(CNC(=O)c2cccc(S(=O)(=O)N3CCOCC3)c2)N2CCCC2)cc1 (stereo not given)	none
Clc1ccccc1-c1ccc(/C=N/n2cnnc2)o1	Autofluor counter 16641
Cc1ccc2c(c1)CCCN2CC(=O)Nc1cccc(S(=O)(=O)N2CCCC2)c1	BoNT-F LC inh inconclusive, BoNT-A LC inh2 inconclusive, Anthrax LF prot inconclusive
CCOC(=O)c1c(NC(=O)COC(=O)c2cnc(C)cn2)sc(C(=O)N(C)C)c1C	Autofluor counter 16695
COc1ccc2nc(NC(=O)c3cc(C)oc3C)sc2c1	Autofluor counter inconclusive
COC(=O)c1ccc(NC(=O)COC(=O)C2CCC2)cc1	Autofluor counter inconclusive
CCOC(=O)N1CCC(NC(=O)CSCc2nc(-c3ccc(OC)c(OC)c3)oc2C)CC1	BoNT-A LC inh2 inconclusive, Autofluor counter 20515
C=CCn1c(=O)/c(=C/c2ccc(C)o2)s/c1=C(/C#N)C(=O)c1ccccc1	none
O=C(NCc1ccncc1)c1ccc(Br)cc1	Autofluor counter 22240
CCN(CC(=O)Nc1ccc2c(c1)OCCO2)Cc1cc(=O)oc2c(C)c(C)ccc12	BoNT-A LC inh2 inconclusive, Autofluor counter 20523
CCOC(=O)N1CCC(Nc2nc(OC)nc(OC)n2)CC1	BoNT-A LC inh2 inconclusive, Autofluor counter 22300
COc1ccc2nc(NC(=O)c3cccnc3SC)sc2c1	none
COc1ccc(Sc2nnc(Cc3ccccc3)c3ccccc23)cc1	none
Cc1ccc(Sc2nnc(Cc3ccccc3)c3ccccc23)cc1	BoNT-A LC inh2 inconclusive, Autofluor counter 22795
Cc1onc(-c2ccccc2Cl)c1C(=O)Nc1ccc(F)c(F)c1	Autofluor counter 22619
Cc1ccc(-c2nn(CC(=O)NCC3CCCO3)c(=O)c3ccccc23)cc1 (stereo not given)	Autofluor counter 23922
Cc1cc(NC(=O)CSc2nnc(-c3ccco3)n2Cc2ccco2)no1	Autofluor counter 19201
CCCC(=O)Nc1c2c(nn1-c1ccc([N+](=O)[O-])cc1)CS(=O)(=O)C2	none
O=C(CSc1nnnn1C1CCCCC1)N1c2ccccc2Sc2ccccc21	BoNT-A LC inh2 inconclusive, Autofluor counter 19588
COc1cc(NC(=O)c2ccco2)c(OC)cc1NC(=O)CCC(=O)Nc1cc(C)cc(C)c1	Autofluor counter 20576
COc1ccc2nc(NC(=O)c3ccoc3C)sc2c1	Autofluor counter 21922
Cc1cc(C(=O)Nc2nc3ccc(S(C)(=O)=O)cc3s2)c(C)o1	Autofluor counter 22296
CCCCN(C)CCNC(=O)c1c[nH]c2ccc(S(=O)(=O)N(CC)CC)cc2c1=O	Autofluor counter 20963
Cc1cc(C(=O)CSc2n[nH]c(N)n2)c(C)n1-c1ccccc1	Autofluor counter 16214
Cc1occc1-c1nnc(SCC(=O)Nc2ccccc2-c2ccccc2)n1C	none
COCCN1C[C@@H](CO)O[C@@H](n2cnc3c(NC(C)C)ncnc32)C1	none (no result: MazF activator)
CS(=O)(=O)N1CCN(c2ccc([N+](=O)[O-])c(NCCN3CCOCC3)c2)CC1	Autofluor counter 18351
CCCNC(=O)c1c(N)n(-c2ccc3c(c2)OCO3)c2nc3ccccc3nc12	BoNT-A LC inh2 inconclusive, Autofluor counter 21855
CCCc1cc(=O)oc2cc(OCC(=O)NCCCN3CCCC3=O)ccc12	none
CC1=CC(C)(C)N(C(=O)CSc2nnc(N)s2)c2cc(C)c(C)cc21	Autofluor counter 23062
CCOc1cc(-c2noc(CCCC(N)=O)n2)cc(Br)c1OC	none
CCCC(=O)n1nc(-c2cccnc2)nc1NCc1ccccc1	none
O=C(Nc1nnc([C@@H]2C[C@H](O)[C@@H](CO)O2)s1)c1cccc(Cl)c1	none (no result: MazF activator)
CCOC(=O)c1c(NC(=O)COC(=O)c2cnccn2)sc(C)c1C	none
COc1ccc(NC(=O)c2ccc(CN(c3cc(Cl)ccc3C)S(=O)(=O)c3ccccc3)cc2)cc1OC	Autofluor counter 20845
Cc1cc2nc(-c3cccc(Cl)c3)c(Cc3ccccc3)n2c(C)c1Br	none (no result: MazF activator)
COc1cccc2cc(CC(=O)c3ccc(C)cc3C)c(=O)oc12	none
COc1ccc(C2(CNC(=O)/C=C/c3ccco3)CCCC2)cc1OC	Autofluor counter 19955
COc1cccc(C(=O)CSc2nc3ccccc3n2CC(=O)N2CCOCC2)c1	none
CCCCn1c(CN2CCN(c3cccc(Cl)c3)CC2)nc2c1c(=O)n(C)c(=O)n2C	Autofluor counter 19625
CCSc1ccccc1C(=O)N=C1NC(=O)CC2C(=O)NCCN12 (stereo not given)	none
CC1CN(C(=O)c2cc3cc([N+](=O)[O-])ccc3s2)CC(C)O1 (stereo not given)	MazF activator 160.9
Nc1cc(C(=O)N/N=C/c2cccc([N+](=O)[O-])c2)n[nH]c1=O	none
CCCC#Cc1cnc2c(c1)C(=O)N([C@H](C)CO)C[C@H](C)[C@@H](CN(C)C(=O)CCN1CCCCC1)O2	none
COc1ccc(CCN2CC(C(=O)NCc3nc4ccccc4n3C)CCC2=O)cc1 (stereo not given)	none
COc1cc(NC(=O)c2ccco2)c(OC)cc1NC(=O)CCC(=O)Nc1cc(C)ccc1C	Autofluor counter 20046

Compound activity as filed in PubChem.
